The text below walks through data of PubChem BioAssay AID2315 (National Center for Advancing Translational Sciences (NCATS), 2010).

Structures are written as SMILES. About 27,000 (9.3%) of roughly 290,000 compounds were called active. What follows is part of a selection rich in actives, with near analogues and random picks from the rest. Values without a mark were called inactive. Rule as the data show it: active = inhibition mostly above about 28% (no sharp cut-off); inactive = mostly below about 43%.

Usually inhibition stands for the drop in the measured response relative to a control, in per cent.

A short description of the experiment: A qHTS for Small Molecule Inhibitors of Shiga Toxin. Also: 0% is about no effect. The note with it: Vero cells, Shiga toxin protein synthesis inhibition reporter; at 38.7 µM, hits give high values. (In general: Quantitative high-throughput screening tests each substance at several concentrations.)
For `COc1ccc2c(Cl)c(-c3nnco3)sc2c1`, the inhibition is -0.739%.
With `Cc1cc(-c2ccc(S(=O)(=O)N3CCc4ccccc4C3)s2)on1`, the inhibition was -19.6%.
On to `COCc1nnc(NC(=O)CS(=O)(=O)Cc2ccccc2)s1`, for which the inhibition was 3.05%.
The result for `Cc1ccc(NC(=S)NC(=O)/C=C/c2ccc(Cl)cc2)cc1` reads 13%; that for `O=C(CN1C(=O)/C(=C/c2ccccc2F)Sc2ccccc21)NCc1cccnc1`, 13.6%; that for `COC(=O)CCNc1ccc2c(c1)OCCO2`, 155% (active).
Under `CSc1ncccc1C(=O)OCC(=O)N1CCOCC1` stands -2.04%; under `COc1cccc(N(CC(=O)NC2CCCC2)C(=O)Cn2nnc(-c3ccc(C)o3)n2)c1`, 5.05%.
As to `COc1ccccc1C(=O)Nc1ccnn1C1CCN(Cc2cnn(C)c2)CC1`, the inhibition was 14.1%.
The result for `O=C(CCn1c(SCC(=O)c2ccccc2)nc2ccccc2c1=O)NCc1ccc(F)cc1` reads -27.4%; that for `CCN(CC(=O)NCCCN1CCOCC1)S(=O)(=O)c1cc(Cl)ccc1Cl`, 10.6%.
The result for `CCN1C(=O)c2cccc3c(S(=O)(=O)Nc4ccccc4O)ccc1c23` reads 34.3%; that for `COC(=O)C(CC(C)C)NS(=O)(=O)c1cc(Br)ccc1Br` (centres undefined), 40.7%.
The result for `CCC(=O)Nc1ccc(-c2ccc(N3CCCCC3)nn2)cc1` reads 63.9% (active); that for `CCOC(=O)C1CN(S(=O)(=O)c2ccc(OC)cc2)c2cc(Cl)ccc2O1` (centres undefined), -12.8%.
In the case of `Cc1ccc(-c2csc(N3CCN(c4cc5c(cc4Cl)nc(-c4ccncc4)n5CCOCCO)CC3)n2)cc1`, the inhibition is -3.86%.
Under `COc1ccc(-c2nnc(SCC(=O)c3cccs3)o2)c(OC)c1` stands 150% (active); under `COc1ccc(NC(=O)CCC(=O)Nc2cc(OC)c(NC(=O)c3ccco3)cc2OC)c(OC)c1`, 2.68%; under `O=C(Nc1cccc(NC(=O)c2cccc(F)c2)c1)c1ccccc1`, 21.2%.
The result for `Cc1nccn1CCCNC(=O)CC1C(=O)NCCN1Cc1ccc(Cl)c(F)c1` (centres undefined) reads -1.1%; that for `O=C(CNC(=O)c1ccc(Br)o1)Nc1ccccc1`, -4.27%; that for `COc1ccc(CCC(C)N2CCc3ccccc3C2)cc1` (centres undefined), -6.15%.
Under `COc1ccc(C2=Nc3cc(C)ccc3OC2)cc1` stands 94% (active); under `CCOc1ccc(C2C(C#N)=C(N)N(N(C)C)C3=C2C(=O)CCC3)cc1` (centres undefined), -5.92%.
Turning to `CC(C)CCNC(=O)c1ccc2c(Cl)c3c(nc2c1)CCC3`, the inhibition was 70.3% (active).
The result for `Cc1cccc(NC(=O)c2sc3nc4c(c(-c5ccco5)c3c2N)CCC4)c1` reads -3.76%; that for `Cc1cc(=O)oc2c3c(cc(OCC(=O)NCc4ccccn4)c12)OC(C)(C)CC3`, -3.65%; that for `COC1=C(N2CCOCC2)C(=O)c2ccccc2C1=O`, -6.31%.
The result for `O=C(/C=C/c1ccco1)NC(=S)N1CCCCC1` reads 47.5% (active); that for `CCCCNC(=O)N1CCCC(N(C)CCc2ccc(OC)c(OC)c2)C1` (centres undefined), -2.02%; that for `CC(NC(=O)COc1cccnc1[N+](=O)[O-])c1ccc(Cl)cc1Cl` (centres undefined), -9.36%.
Under `CC(=O)Nc1ccc(S(=O)(=O)NNC(=O)CCc2ccccc2)cc1` stands -3.14%; under `O=c1[nH]c(=S)n(C2CC2)c(O)c1/C=N/N1CCOCC1`, -6.68%; under `CCc1nc2ccc(C(=O)N3CCN(c4cccc(Cl)c4)CC3)cc2nc1CC`, -14%.
Turning to `COc1cccc(/C=N\NC(=O)C2=NNC(=O)C2C)c1O` (centres undefined), the inhibition was 66.4% (active).
The result for `COc1ccc(C2(C)NC(=O)N(CC(=O)c3ccc4c(c3)OCO4)C2=O)cc1` (centres undefined) reads 20.5%; that for `CCC(=O)NC(=S)Nc1ccc(NC(=O)c2ccco2)c(Cl)c1`, 46.1%.
Under `CCC(C)[C@H]1COCCS(=O)(=O)N1Cc1ccc(C)cc1` (some centres undefined) stands -2.97%; under `CCOc1cc(/C=C2\SC(N3CCCC(C)C3)=NC2=O)ccc1O` (centres undefined), 60.1% (active); under `CCOc1ccc(NC(=O)C2CCN(C(=O)N3CCOc4ccccc43)CC2)cc1`, 7.11%.
Take `Cc1ccc(-n2c(SCC(=O)NCCC3=CCCCC3)nc3n[nH]c(C)c3c2=N)cc1Cl`: the inhibition is -4.66%.
The result for `O=C(N/N=C/c1cccc(OC(=O)c2ccc([N+](=O)[O-])cc2)c1)c1cccnc1` reads -3.03%; that for `COc1cc2ccccc2cc1C(=O)Nc1ccc(N2CCOCC2)cc1`, 18.7%.
The result for `Cc1ccccc1CSCC(=O)NC(=O)NC(C)(C)C` reads 11%.
Turning to `Fc1ccc(CSc2nnc(-c3cc4c(s3)-c3ccccc3CC4)o2)cc1`, the inhibition is -15%.
Under `O=C(NCc1ccccn1)C1CCN(S(=O)(=O)c2ccc(Br)cc2)CC1` stands -33.7%.
Under `COc1ccc(CNC(=O)C(c2ccc(O)cc2)N(Cc2ccco2)C(=O)c2snc(C(N)=O)c2N)cc1` (centres undefined) stands -11.7%; under `COc1cccc(NC(=O)NCc2ccc(F)cc2)c1`, 43.7% (active).
Regarding `Cc1ccc(NC(=S)NC2CCCC2)cc1`, the inhibition is 85% (active).
The result for `COC(=O)c1ccc(CNC(=O)C2CCC(=O)N(Cc3ccccn3)C2)cc1` (centres undefined) reads -9.5%; that for `CC1CC(C)CN(CCCNC(=O)Cn2ncc3c([nH]c4ccccc43)c2=O)C1` (centres undefined), -7.63%.
As for `O=C(O)c1cc(S(=O)(=O)N(Cc2ccccc2)c2ccccc2)ccc1Cl`, the inhibition was -7.94%.
The result for `Cc1cc(NC(=O)c2ccco2)c(=O)n(Cc2c(F)cccc2Cl)c1` reads 1.74%.
Under `CCCCCNC(=O)Cc1ccc(OC)cc1` stands 35.5%; under `Cc1ccc(C(=O)NNC(=O)c2cccs2)cc1`, 86.5% (active); under `O=C(N/N=C/c1cc(Cl)cc([N+](=O)[O-])c1O)C(O)(c1ccccc1)c1ccccc1`, -2.27%.
Under `COc1ccc(-c2nc3c(c(SCC(=O)Nc4ccc(C(=O)O)cc4)n2)Cc2ccccc2O3)cc1` stands 18.2%; under `O=[N+]([O-])c1ccc(N/N=C/c2ccccc2)cc1`, 60.4% (active); under `C=CCOc1ccccc1NC(=O)CN1C(=O)CNC1=O`, -4.23%.
For `Cc1cc(S(=O)(=O)c2cc3ccc(O)c(C)c3oc2=O)ccc1F`, the inhibition was 23.1%.
Under `CNS(=O)(=O)c1ccc(NC(=O)Nc2ccc3c(c2)OCO3)cc1` stands 72.9% (active).
For `COc1ccc(S(=O)(=O)Nc2ccccc2C(=O)N2CCCC2)cc1C`, the inhibition was 5.33%.
Under `Cc1cc(O)c(NC(=O)c2ccc(C)c([N+](=O)[O-])c2)cc1C` stands 57.7% (active); under `Cc1nc(CN(C)C(=O)CC2C(=O)NCCN2Cc2ccc(F)cc2)cs1` (centres undefined), -21.9%.
For the compound `CCN(CC)CCCNC(=O)COc1ccc2oc3c(c2c1)CCCC3`, the inhibition was -7.61%.
Under `Cc1nn(Cc2ccc(Cl)cc2)c(Cl)c1/C=N/NC(=O)CNc1ccccc1F` stands -6.45%; under `COc1ccc(NC(=O)C2CCN(S(=O)(=O)c3ccc4[nH]c(=O)oc4c3)CC2)c(OC)c1`, -2.15%; under `CCn1cc(CN2CCC(C(=O)Nc3cccc(-c4cccc(Cl)c4)c3)CC2)cn1`, -25.7%.
Under `COc1ccc2nc(Nc3nc4ccc(NC(C)=O)cc4s3)sc2c1` stands 35.3%; under `Clc1ccc(CN2CCCCCC2)cc1Cl`, -3.6%.
For `COc1ccc([N+](=O)[O-])cc1NC(=O)CCc1ccccc1`, the inhibition was 17%.
Take `COC(=O)c1cnc(Nc2cc(C)ccc2OC)c2ccccc12`: the inhibition is -8.41%.
Under `CN(Cc1ccccc1)C(=O)CSc1nc2ccccc2[nH]1` stands 70.2% (active); under `CCC1C(=O)c2ccccc2N(C)C1=O` (centres undefined), -0.747%.
The result for `Cc1ccc2cc(C)c(N3CCN(c4ccc(F)cc4)CC3)nc2c1` reads 27.6%; that for `Cc1nn(C)c(Cl)c1CN1CCC(Oc2ccc(C(=O)N3CCCC3)cc2)CC1`, -30.4%.
Under `COc1ccccc1CC(=O)Nc1ccc(F)cc1F` stands 1.11%; under `O=C(NCc1cc(F)cc(C(F)(F)F)c1)C1CCC(=O)N(C2CCCC2)C1` (centres undefined), 40.9%; under `Cc1cc(O)c(C(=O)/C=C/c2c(F)c(F)c(F)c(F)c2F)c(=O)o1`, 68.6% (active).
Take `Cc1cc(NC(=O)Nc2c[nH]c(=O)[nH]c2=O)ccc1Br`: the inhibition is -3.83%.
The result for `CCOC(=O)C1CCN(C(=O)Cn2nc(C)c3c(C)n(-c4ccccc4)nc3c2=O)CC1` reads -6.47%; that for `Fc1ccccc1OCCSc1nc2ccccc2o1`, 110% (active).
Take `CC(=O)Nc1ccc(C(=O)OCC(=O)Nc2ccc([N+](=O)[O-])cc2C(F)(F)F)cc1`: the inhibition is 14.6%.
Under `N#CCSc1nc(-c2ccccc2)nc2ccc(F)cc12` stands 4.25%.
For the compound `Cc1c(CN2CC[C@@H](N3CCN(c4ccccn4)CC3)[C@H](O)C2)[nH]c2ccc(F)cc12`, the inhibition was -5.39%.
Under `COCCNC(=O)CCCN1C(=O)c2ccccc2Sc2ncccc21` stands -19.8%.
The result for `Cc1cccc(N(C)C(=O)c2cc(S(=O)(=O)N3CCCCC3)c[nH]2)c1` reads -6.21%; that for `CC1CC(=O)N(CC(=O)Nc2cccc(Cl)c2)c2ccccc2S1(=O)=O` (centres undefined), -4.68%.
Under `CC(=O)N1CCN(c2ccccc2NC(=S)NC(=O)c2cc3ccccc3o2)CC1` stands -6.04%; under `Cc1ccccc1C(=O)N1CCN(c2ccc(NC(=O)c3cccs3)cc2)CC1`, -18.3%; under `COc1ccc(C(=O)CCC(=O)Nc2ccc(Cl)cc2)cc1`, -6.22%.
With `COc1ccc(N(CC(=O)NC(C)(C)C)C(=O)c2ccco2)cc1`, the inhibition is -10.7%.
The result for `Cc1cccc(NC(=O)Nc2cccc(Oc3c(F)c(F)c(F)c(F)c3F)c2)c1` reads -0.582%; that for `CCOc1ccc2nc(C(=O)N3CCCC(C)C3)sc2c1` (centres undefined), 129% (active).
